Results taken from PubChem BioAssay (Tox21).
Records with an inconclusive call do not appear. Values without a mark were called inactive. Active and inactive are the calls of the source. Calls follow the shape of the dose curve; as a rule, active = well fitted activation curve with a large enough effect in the repeat runs; inconclusive = weak or mixed curves; inactive = flat fitted curve, though single readings scatter. Where a SMILES comes first, the peptide text is derived from it.

Experiment: A CellTox Green Cytotoxicity Assay to monitor cytotoxicity in HepG2 cells - 40 hour (AID 1224879); also: nearly all actives have a fitted effect of over 40% in size
Details: CellTox Green fluorescence; series mostly up to 76.8 µM; cytotoxicity increase: at the top concentration
Excerpt: National Center for Advancing Translational Sciences [NCATS]
NIH Chemical Genomics Center [NCGC]
U.S. Environmental Protection Agency [EPA]
National Institutes of Environmental Health Sciences [NIEHS]
National Toxicology Program [NTP]
Cell-based models are critical for drug discovery. Determining the natural cytotoxic effects resulting from test compounds is an essential research activity. A CellTox Green Cytotoxicity Assay to monitor cytotoxicity in real time of continues cell culture during 40 hours of the compound treatment was used to screen Tox21 10K library compounds in HepG2 cells. CellTox Green Cytotoxicity Assay is a nonlytic, homogeneous, biofluorescent method to measure cytotoxicity in cell culture after experimental manipulation. The assay system uses a proprietary asymmetric cyanine dye that is excluded from viable cells but preferentially stains the dead cell's DNA. […] Viable cells produce no appreciable increases in fluorescence. Therefore, the fluorescence signal produced by the binding interaction with dead cell DNA is proportional to cytotoxicity.
The mixture of HepG2 cell suspension and reagents were dispensed at 600cells/6 ul/well in 1536-well tissue culture treated black solid bottom plates using a Multidrop dispenser. After the assay plates were incubated at a 37 C/5% CO2 incubator for 5 hours, 23 nL of compounds dissolved in DMSO, positive and negative controls was transferred to the assay plate by a pintool work station. The plates were incubated at 37 C for 40 hours. The fluorescence intensity were measured at 0h, 8h, 16h, 24h, 32h and 40h time points using ViewLux plate reader during compound treatment.
% is scaled to controls: 0 for no effect and ±100 for the full control effect; potency is read from the fitted curve at half-maximal effect.

| SMILES | cytotoxicity increase | Potency |
| --- | --- | --- |
| Nc1nc(-c2ccccc2)c(Br)c(=O)[nH]1 | 0.181% [at 35.3 µM] |  |
| CC(C)CO | 5.57% |  |
| O=C(CCCl)NCCc1ccccc1 | 0.402% [at 35.3 µM] |  |
| C=C(C)[C@@H]1CC=C(C)CC1 | 7.15% |  |
| CCCCCCCCCOC(=O)c1ccccc1C(=O)OCCCCCCCCC | -1.16% |  |
| CCCCCCC1(C)CCC(=O)O1 (stereo not given) | 0.489% |  |
| Cc1ccc(C)c([N+](=O)[O-])c1 | -1.28% |  |
| C=CCCCC | 2.33% |  |
| CC(=O)CCc1ccc(OC(C)=O)cc1 | -4.15% |  |
| CC1(C)CC(OC(=O)CCCCCCCCC(=O)OC2CC(C)(C)NC(C)(C)C2)CC(C)(C)N1 | -12% [at 15.8 µM] |  |
| CCCC(=O)OC/C=C(\C)CCC=C(C)C | 14.4% |  |
| CN(C)C(C)(C)CO | -8.2% |  |
| N#Cc1ccccc1O | -7.22% |  |
| CNCCS(=O)(=O)O | -1.37% |  |
| CCCCC1CCC(O)CC1 (stereo not given) | -0.23% |  |
| CCOC(CN1CCN(CC(C)C(=O)c2ccccc2)CC1)c1ccccc1 (stereo not given) | -19.9% [at 15.8 µM] |  |
| CC(C)OC(=O)OCOP(=O)(CO[C@H](C)Cn1cnc2c(N)ncnc21)OCOC(=O)OC(C)C | -6.86% [at 35.3 µM] |  |
| CC1=C(C(=O)O)N2C(=O)[C@@H](NC(=O)[C@H](N)C3=CCC=CC3)[C@H]2SC1 | -9.8% [at 35.3 µM] |  |
| CC1CCc2c(N3CCC(O)CC3)c(F)cc3c(=O)c(C(=O)O)cn1c23 (stereo not given) | -17.3% [at 35.3 µM] |  |
| OCC1CCC(CO)CC1 (stereo not given) | 0.75% |  |

| SMILES | cytotoxicity increase | Potency |
| --- | --- | --- |
| COc1ccc(CCO)cc1 | -2.28% |  |
| CCO | -11.5% |  |
| CC1CC(=O)CC(C)(C)C1 (stereo not given) | -4.43% |  |
| C=C(C)c1cccc(C(C)(C)N=C=O)c1 | -0.0317% |  |
| C[C@H]1[C@@H](c2ccccc2)NC(=O)N1C | 0.649% |  |
| c1ccc2c(CC3=NCCN3)cccc2c1 | -17.5% [at 35.3 µM] |  |
| Cc1cccc(Cl)c1 | 4.16% |  |
| CC(O)COC(C)(C)C (stereo not given) | 6.9% |  |
| CC(=O)OC1CCCCC1C(C)(C)C (stereo not given) | -10.2% |  |
| NCc1ccc(S(N)(=O)=O)cc1 | -11.4% [at 35.3 µM] |  |
| Fc1ccccc1 | -8.98% |  |
| CCCCCCCCCCCCCBr | -5.34% |  |
| CC(C)NCC(O)c1ccc2ccccc2c1 (stereo not given) | -14.9% [at 35.3 µM] |  |
| CC(S)C(C)S (stereo not given) | -6.51% |  |
| CCC(C)C(C)=O (stereo not given) | 1.74% |  |
| CC(=O)N[C@@H](CO)C(=O)N[C@@H](CC(=O)O)C(=O)N[C@@H](CCCCN)C(=O)N1CCC[C@H]1C(=O)O (Ac-SDKP-OH) | -10.9% [at 35.3 µM] |  |
| Cc1c(N)cccc1Cl | -1.66% |  |
| CCCCCCCCCCCCCCC(=O)NC(CO)CCCCCCCCCCCCCC (stereo not given) | -3.25% |  |
| CC/C=C\CCOC(=O)c1ccccc1O |  | 21.9 µM (active) |
| COc1c2occc2c(OC)c2c(=O)cc(C)oc12 | -11.4% [at 35.3 µM] |  |
